In PubChem BioAssay AID1159580 (chemical genetic matrix, 2015):
The whole screen tested about 5,500 compounds, of which about 2,000 (36%) were called active. About 18% were inconclusive and are not listed. Rule as the data show it: active = normalized growth mostly below about 0.91 (no sharp cut-off); inconclusive = no clear call, values can overlap the other calls; inactive = mostly above about 0.92. This is one part of the list.

Assay: chemical genetic growth profiling, strain panel (AID 1159580);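 also: tested at 20 µM; growth read once vehicle control cultures reached saturation at 30 °C; 1 = growth at the plate median or of vehicle wells; lower values mean less growth of the strain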
Details: growth OD

Measured: normalized growth

CCOCN(C(=O)CCl)c1c(C)cccc1CC
inactive: S. cerevisiae deletion strains, locus YJR043C, strain POL32, active compounds read low 0.983 | S. cerevisiae deletion strains, locus YJR075W, strain HOC1, active compounds read low 0.993 | S. cerevisiae deletion strains, locus YKL009W, strain mrt4, active compounds read low 0.989 | S. cerevisiae deletion strains, locus YKL068W, active compounds read low 0.973 | S. cerevisiae deletion strains, locus YKL085W, strain MDH1 (second series), active compounds read low 0.991 | S. cerevisiae deletion strains, locus YKL085W, strain MDH1, active compounds read low 0.991 | S. cerevisiae deletion strains, locus YKL160W, strain elf1, active compounds read low 0.995 | S. cerevisiae deletion strains, locus YKL190W, strain CNB1, active compounds read low 0.983 | S. cerevisiae deletion strains, locus YKR001C, strain vps1, active compounds read low 0.986 | S. cerevisiae deletion strains, locus YKR026C, strain gcn3, active compounds read low 0.985 | S. cerevisiae deletion strains, locus YKR091W, strain srl3, active compounds read low 0.988 | S. cerevisiae deletion strains, locus YLL001W, strain dnm1, active compounds read low 0.989 | S. cerevisiae deletion strains, locus YLL026W, active compounds read low 0.991 | S. cerevisiae deletion strains, locus YLL041C, strain sdh2, active compounds read low 0.988 | S. cerevisiae deletion strains, locus YLR027C, strain aat2, active compounds read low 0.976 | S. cerevisiae deletion strains, locus YLR039C, strain RIC1, active compounds read low 0.994 | S. cerevisiae deletion strains, locus YLR058C, strain SHM2, active compounds read low 0.986 | S. cerevisiae deletion strains, locus YLR102C, strain apc9, active compounds read low 0.974 | S. cerevisiae deletion strains, locus YLR221C, strain rsa3, active compounds read low 0.981 | S. cerevisiae deletion strains, locus YLR258W, strain gsy2, active compounds read low 1.02 | S. cerevisiae deletion strains, locus YLR262C, strain YPT6 (second series), active compounds read low 0.969 | S. cerevisiae deletion strains, locus YLR262C, strain YPT6, active compounds read low 1.01 | S. cerevisiae deletion strains, locus YLR268W, strain sec22, active compounds read low 0.979 | S. cerevisiae deletion strains, locus YLR320W, strain mms22, active compounds read low 0.986 | S. cerevisiae deletion strains, locus YLR330W, strain CHS5, active compounds read low 0.977 | S. cerevisiae deletion strains, locus YLR342W, strain FKS1 (second series), active compounds read low 0.98 | S. cerevisiae deletion strains, locus YLR342W, strain FKS1, active compounds read low 0.978 | S. cerevisiae deletion strains, locus YLR357W, strain rsc2, active compounds read low 0.961 | S. cerevisiae deletion strains, locus YLR370C, strain arc18, active compounds read low 0.995 | S. cerevisiae deletion strains, locus YLR371W, strain rom2, active compounds read low 0.963 | S. cerevisiae deletion strains, locus YLR384C, strain iki3, active compounds read low 0.98 | S. cerevisiae deletion strains, locus YLR418C, strain cdc73, active compounds read low 1.03 | S. cerevisiae deletion strains, locus YML016C, strain PPZ1, active compounds read low 0.992 | S. cerevisiae deletion strains, locus YML032C, strain rad52, active compounds read low 0.969 | S. cerevisiae deletion strains, locus YML120C, strain ndi1, active compounds read low 0.99 | S. cerevisiae deletion strains, locus YML124C, strain tub3, active compounds read low 0.972 | S. cerevisiae deletion strains, locus YMR058W, strain fet3, active compounds read low 0.988 | S. cerevisiae deletion strains, locus YMR078C, strain ctf18, active compounds read low 0.959 | S. cerevisiae deletion strains, locus YMR125W, strain sto1, active compounds read low 0.988 | S. cerevisiae deletion strains, locus YMR129W, active compounds read low 0.982 | S. cerevisiae deletion strains, locus YMR205C, strain PFK2, active compounds read low 0.996 | S. cerevisiae deletion strains, locus YMR223W, strain ubp8, active compounds read low 0.984 | S. cerevisiae deletion strains, locus YMR231W, strain pep5, active compounds read low 0.981 | S. cerevisiae deletion strains, locus YMR263W, strain SAP30, active compounds read low 0.983 | S. cerevisiae deletion strains, locus YMR307W, strain GAS1, active compounds read low 1 | S. cerevisiae deletion strains, locus YNL067W, strain RPL9B, active compounds read low 0.995 | S. cerevisiae deletion strains, locus YNL071W, strain lat1, active compounds read low 0.989 | S. cerevisiae deletion strains, locus YNL128W, strain TEP1, active compounds read low 0.978 | S. cerevisiae deletion strains, locus YNL153C, strain GIM3, active compounds read low 1 | S. cerevisiae deletion strains, locus YNL209W, strain ssb2, active compounds read low 0.998 | S. cerevisiae deletion strains, locus YNL233W, strain BNI4, active compounds read low 0.996 | S. cerevisiae deletion strains, locus YNL248C, strain rpa49, active compounds read low 0.984 | S. cerevisiae deletion strains, locus YNL250W, strain rad50, active compounds read low 0.977 | S. cerevisiae deletion strains, locus YNL271C, strain bni1, active compounds read low 0.994 | S. cerevisiae deletion strains, locus YNL298W, strain CLA4, active compounds read low 0.968 | S. cerevisiae deletion strains, locus YNL307C, strain MCK1, active compounds read low 0.982 | S. cerevisiae deletion strains, locus YNL322C, strain KRE1 (second series), active compounds read low 0.98 | S. cerevisiae deletion strains, locus YNL322C, strain KRE1, active compounds read low 0.982 | S. cerevisiae deletion strains, locus YNR049C, strain mso1, active compounds read low 0.986 | S. cerevisiae deletion strains, locus YNR052C, strain pop2, active compounds read low 0.957 | S. cerevisiae deletion strains, locus YOL006C, strain TOP1, active compounds read low 1.02 | S. cerevisiae deletion strains, locus YOL012C, strain htz1 0.911 | S. cerevisiae deletion strains, locus YOL147C, strain pex11, active compounds read low 0.981 | S. cerevisiae deletion strains, locus YOR001W, strain rrp6, active compounds read low 0.969 | S. cerevisiae deletion strains, locus YOR061W, strain CKA2, active compounds read low 0.999 | S. cerevisiae deletion strains, locus YOR069W, strain VPS5, active compounds read low 0.987 | S. cerevisiae deletion strains, locus YOR070C, strain gyp1, active compounds read low 0.98 | S. cerevisiae deletion strains, locus YOR080W, strain dia2, active compounds read low 0.975 | S. cerevisiae deletion strains, locus YOR083W, strain WHI5, active compounds read low 1 | S. cerevisiae deletion strains, locus YOR106W, strain vam3, active compounds read low 1 | S. cerevisiae deletion strains, locus YOR136W, strain idh2, active compounds read low 0.98 | S. cerevisiae deletion strains, locus YOR144C, strain elg1, active compounds read low 0.961 | S. cerevisiae deletion strains, locus YOR184W, strain ser1, active compounds read low 0.986 | S. cerevisiae deletion strains, locus YOR265W, strain rbl2, active compounds read low 1 | S. cerevisiae deletion strains, locus YOR270C, strain vph1, active compounds read low 1.01 | S. cerevisiae deletion strains, locus YOR290C, strain snf2, active compounds read low 1 | S. cerevisiae deletion strains, locus YOR316C, strain cot1, active compounds read low 0.978 | S. cerevisiae deletion strains, locus YPL051W, strain arl3, active compounds read low 0.99 | S. cerevisiae deletion strains, locus YPL055C, strain LGE1, active compounds read low 1 | S. cerevisiae deletion strains, locus YPL078C, strain atp4, active compounds read low 0.985 | S. cerevisiae deletion strains, locus YPL106C, strain sse1, active compounds read low 1.01 | S. cerevisiae deletion strains, locus YPL240C, strain hsp82, active compounds read low 0.995 | S. cerevisiae deletion strains, locus YPL241C, strain CIN2, active compounds read low 0.99 | S. cerevisiae deletion strains, locus YPR119W, strain clb2, active compounds read low 0.964 | S. cerevisiae deletion strains, locus YPR141C, strain kar3, active compounds read low 0.987 | S. cerevisiae deletion strains, locus YPR163C, strain tif3, active compounds read low 0.958 | S. cerevisiae deletion strains, locus YPR167C, strain met16, active compounds read low 0.987 | S. cerevisiae deletion strains, strain wtn01, active compounds read low 0.967 | S. cerevisiae strains, strain wild type, active compounds read low 0.993
